Screening data from PubChem BioAssay.
Shown are actives, neighbours in structure and some others; about 9.5% of the full set was active somewhere.
Tau fibril FP = blocks human tau fibril formation measured by polarization | P10636 | K18 P301L tau heparin fibrillization, Alexa594 FP, 6 h | Potency, µM (series often up to 57.7 µM), for the others: top-dose activity, negative = inhibition, usual class: inhibitors | 280,000 tested, 0.39% active | AID 1468; also: nearly all actives have a fitted effect of over 55% in size
Target sequence (P10636 561-689 P618L limits assumed): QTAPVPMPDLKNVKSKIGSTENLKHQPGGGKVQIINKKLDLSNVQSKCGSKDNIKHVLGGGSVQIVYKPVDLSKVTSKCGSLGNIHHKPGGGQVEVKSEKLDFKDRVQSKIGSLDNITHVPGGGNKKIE
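K18 P301L tau (15 uM unlabeled/0.24 uM Alexa 594-labeled, final) + compound + heparin 20 uM final; 100 mM NaOAc pH 7; 6 hr 37 C; ThT 30 uM final added, 1 hr RT; FP ex 555/em 632 nm.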
Tau fluor cs = counter-screen for tau fibril formation inhibitors. 280,000 tested, 0.93% active. tau K18 P301L Alexa594 fluorescence, heparin fibrillization. Potency, µM (highest dose often 57.7 µM), inactives show at the top dose activity change, negative = decrease. AID 1463; also: nearly all actives have a fitted effect of over 55% in size
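Human K18 P301L tau (15 uM unlabeled plus 0.24 uM Alexa 594-labeled, final) in 100 mM sodium acetate pH 7 was mixed with compound and 20 uM heparin and incubated 6 hr at 37 C.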
NPSR antag = blocks cAMP signaling of the human neuropeptide S receptor; Q6W5P4; CHO-NPSR cells, cAMP TR-FRET, antagonist mode; Potency, µM (top dose mostly 38.3 µM), without a hit: at the top dose activity change, negative = inhibition, usual class: inhibitors; 220,000 tested, 1% active; also: nearly all actives have a fitted effect of over 50% in size
Tau ThT inhib = tau fibrillization inhibition (ThT binding); 270,000 tested, 2.1% active; P10636; recombinant tau K18 P301L (four-repeat tau fragment), heparin-induced fibrillization, ThT fluorescence; Potency, µM (titrated, usually from 57.4 µM), without a hit: top-dose activity, negative = inhibition, actives largely listed as inhibitors; also: nearly all actives have a fitted effect of over 55% in size
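Heparin-induced (20 uM) aggregation of recombinant human K18 P301L tau, 15 uM unlabeled with 0.24 uM labeled, pH 7 acetate buffer, 6 hr at 37 C with compound. Fibrils quantified by 30 uM ThT fluorescence after 1 hr ambient incubation.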
ALDH1A1 inh = blocks purified human ALDH1A1 activity; P00352; Purified ALDH1A1, NADH fluorescence, propionaldehyde substrate; Potency, µM (series often up to 75.3 µM), without a hit: at the highest dose activity, negative = inhibition, actives largely listed as inhibitors; 220,000 tested, 7.3% active; active = well fitted inhibition curve with a large enough effect, not every such curve was filed as active; inconclusive = small, poorly fitted or top-dose-only effect, or another doubt; inactive = no such curve, though single readings can be large or run the other way;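 also: plate controls were no enzyme wells and a reference inhibitor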
HPGD block = HPGD (human) dehydrogenase inhibition. P15428. purified HPGD, NADH fluorescence kinetic, PGE2 substrate. Potency, µM, for inactives: top-dose activity change, negative = inhibition, most hits filed as inhibitors. 150,000 tested, 4.3% active; active = well fitted inhibition curve with a large enough effect, not every such curve was filed as active; inconclusive = small, poorly fitted or top-dose-only effect, or another doubt; inactive = no such curve, though single readings can be large or run the other way
Target sequence (P15428 whole entry, looked up): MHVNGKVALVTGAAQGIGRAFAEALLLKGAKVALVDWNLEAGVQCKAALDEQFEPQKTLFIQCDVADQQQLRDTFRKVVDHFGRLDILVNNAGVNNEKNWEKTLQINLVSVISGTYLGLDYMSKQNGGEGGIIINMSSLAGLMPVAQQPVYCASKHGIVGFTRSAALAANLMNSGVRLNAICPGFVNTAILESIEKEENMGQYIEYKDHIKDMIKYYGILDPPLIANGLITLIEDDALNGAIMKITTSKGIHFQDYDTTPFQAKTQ
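NADH formation kinetics: reaction with 30 uM PGE2 and 1 mM NAD+ (final), 20 nM enzyme, Tris-HCl pH 8 with Tween 20, after 15 min compound preincubation at room temperature. Fluorescence change, last versus first of five reads.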
* = called active by the depositor; ? = inconclusive; . = no result given; [ ] = remark or other dose. Unless noted, calls follow the shape of the dose curve; as a rule, active = well fitted curve in the direction sought with a large enough effect; inconclusive = small, poorly fitted or top-dose-only effect, or another doubt; inactive = no such curve, though single readings can be large; an effect the other way counts as inactive or inconclusive. Unless noted, % is scaled to controls: 0 for no effect and ±100 for the full control effect; potency is read from the fitted curve at half-maximal effect.

SMILES	Tau fibril FP	Tau fluor cs	NPSR antag	Tau ThT inhib	ALDH1A1 inh	HPGD block
Cc1onc(-c2ccccc2)c1C(=O)Nc1nc2c(s1)CCCC2	-3%	-17%	-19%[46.1 µM]	-11%	?	-14%
CCOC(=O)c1sc(NC(=O)CSC(=S)N2CCN(C)CC2)nc1C	-2%	-5%	3%	1%	.	.
N#C/C(=C\c1c(N(Cc2ccccc2)Cc2ccccc2)nc2ccccn2c1=O)C(N)=O	2%	-16%	?	?	?	-4%
CNC(=O)c1ccc(-c2sc3nc(N4CCOCC4)c4c(c3c2N)CCCC4)o1	20%	14µM*[quencher]	-25%[46.1 µM]	16µM*	?	.
Cc1ccc(Cl)cc1Nc1nc2ccccc2n2c(C)nnc12	-9%	-27%	.	-6%	.	.
O=C(CN1CCN(C(=O)N2CCOCC2)CC1)Nc1ccc(Br)cc1	-1%	-5%	-2%[46.1 µM]	-6%	18µM*	-7%
CCOc1cccc(C(=O)NC(=S)Nc2ccc(N3CCN(CC)CC3)cc2)c1	9%	?	1%	?	?	.
CCOC(=O)c1c(C)[nH]c(CCC(=O)NCc2cccc(OC)c2)c1C	-2%	-4%	.	-4%	.	.
O=C1CCCC(C(C(=O)OCc2ccccc2)C(=O)OCc2ccccc2)C1 (stereo not given)	3%	-1%	.	2%	-7%	-28%
CC1=Nc2cc(C(=O)NC3CCCC3)ccc2Sc2ccc(C)cc21	5%	-8%	.	-13%	.	.
COC(=O)[C@@H]1[C@@H](C#N)C2(c3ccccc3-c3ccccc32)N(c2ccc(Cl)cc2)N1C#N	?	-13%	10µM*	?	-26%	?
CCOC(=O)C1=C(c2cccc(Oc3ccccc3)c2)NC(=S)NC1C (stereo not given)	7%	-26%	?	-7%	0.32µM*	-26%
CCc1cc(-c2[nH]ncc2-c2ccc3c(c2)OCO3)c(O)cc1O	?	14µM*[quencher]	-10%[46.1 µM]	?	-6%	?
CC(C)(C)c1ccc(Oc2ccc(NC(=O)c3ccco3)cn2)cc1	?	-26%	29%[7.67 µM]	-8%	.	.
Fc1ccccc1CSc1nc2ccccc2[nH]1	-8%	-12%	-2%[46.1 µM]	-13%	13µM*	20µM*
CCn1c2ccccc2c2cc(NC(=O)CNCC3CCCO3)ccc21 (stereo not given)	16%	-21%	-16%	?	32µM*	.
CC(=O)c1cc(-c2ccccc2)n(CCC(=O)NCc2ccc(C)cc2)c1C	5%	-5%	.	-7%	.	.
CCn1c(CCC(=O)Nc2nc3c(s2)CCCC3)nc2cc(S(=O)(=O)N(C)C)ccc21	3%	-8%	-25%[46.1 µM]	?	16µM*	-7%
CC(C)CN1C(=O)C(=Nc2cccnc2)c2ccccc21	-3%	-5%	23%	-14%	1µM*	.
COc1ccc(-c2nc(CCNC(=O)c3c(F)cccc3Cl)cs2)cc1	0%	-18%	.	-17%	.	.
Cc1cccc(N2C(=O)CC(SC(=Nc3ccccc3)Nc3ccccc3)C2=O)c1 (stereo not given)	?	?	-28%[46.1 µM]	-3%	-8%	-10%
COc1ccc(N2CCN(C(=O)c3ccc4c(c3)N(Cc3ccc(F)cc3)C(=O)c3ccccc3S4=O)CC2)cc1 (stereo not given)	6%	-22%	.	-6%	.	.
O=C(CSc1nnc2scc(-c3ccccc3)n12)N1CCCc2ccccc21	-3%	-10%	-8%[46.1 µM]	-15%	11µM*	-9%
c1ccc(CN2CCN(c3ncnc4c3cnn4-c3ccccc3)CC2)cc1	6%	-9%	.	?	.	.
CCOC(=O)c1c(/N=C/c2cc(OC)cc([N+](=O)[O-])c2O)sc(C)c1C	?	?	-6%[46.1 µM]	8.9µM*	32µM*	-14%
SMILES	Tau fibril FP	Tau fluor cs	NPSR antag	Tau ThT inhib	ALDH1A1 inh	HPGD block
COc1ccc(CCN2C(=O)CC(NC34CC5CC(CC(C5)C3)C4)C2=O)cc1OC (stereo not given)	8%	-8%	-3%	-10%	10µM*	.
CC(=O)c1ccc2c3c(ccc(O)c13)CC2	-1%	-18%	2%[46.1 µM]	?	?	14µM*
CC(C)(C)c1ccc(NC(=O)CSc2nnc(-c3n[nH]c4ccccc34)o2)cc1	32µM*	?	-30%	-8%	0%	-18%
O=C(/C=C/c1c(F)cccc1Cl)c1ccc(F)cc1	3%	8%	-14%[46.1 µM]	4%	-44%	13µM*
CC1=NN(c2ccccc2)C(=O)/C1=C/c1c(O)n(-c2ccc(F)c(Cl)c2)[nH]c1=O	?	?	-39%	5µM*	14µM*	-28%
COc1ccc(OC)c(NC(=O)C2C3CCC(O3)C2C(=O)O)c1 (stereo not given)	-3%	-9%	-7%[46.1 µM]	-3%	2%	5%
COCCCN1C(=O)c2ccc(C(=O)Nc3ccccc3OC)cc2C1=O	7%	-4%	-11%[46.1 µM]	-13%	?	-10%
O=C1c2ccccc2C(O)(c2ccccc2)N1C1CC1 (stereo not given)	0%	-6%	8%	-3%	.	.
CC(C)NCC#CCOc1ccc(Cl)cc1	6%	5%	7%	6%	2.4µM*	.
COc1ccc(C(C)=O)cc1COC(=O)c1ccc(S(=O)(=O)N(C)C)cc1	9%	-8%	-13%	-11%	7.1µM*	.
c1ccc(Oc2cccc(CN3CCOCC3)c2)cc1	1%	3%	0%[46.1 µM]	-2%	?	25µM*
Nc1nc(Cl)cc(N2CCC(c3cc(-c4ccc(Cl)cc4)n[nH]3)CC2)n1	-15%	?	10µM*	-7%	1%	-6%
C=CCc1cccc2cc(C(=O)N(CC)CC)c(=O)oc12	-3%	-3%	-6%[46.1 µM]	-7%	-10%	?
Cc1cccc(-n2c(-c3csc4ccccc34)n[nH]c2=S)c1	2%	-4%	-15%	-9%	?	14µM*
COc1ccc(OC)c(NC2=NC3(CCCC3)N=C(N)N2)c1	-7%	0%	?	-1%	7%	-10%
CCCCc1nc2c(c3c1C[C@H](C)OC3)CN(C(=O)c1ccco1)CC2	1%[11.6 µM]	-5%[11.6 µM]	.	-2%[11.5 µM]	14%[13.5 µM]	-7%
N#CC1=C(SCC(N)=O)NC(=O)CC1c1ccccc1Cl (stereo not given)	6%	-1%	-16%[46.1 µM]	-5%	20µM*	-4%
NC1=NC[C@H](CC2CCCCC2)N1CCc1cc(C(F)(F)F)cc(C(F)(F)F)c1	-1%	-7%	10µM*	-4%	.	.
CC(=O)Nc1sc(N/N=C\c2ccco2)nc1-c1cccs1	?	?	-11%	16µM*	18µM*	32µM*
c1ccc(-c2csc(NNC3=NCCCCC3)n2)cc1	25µM*	?	-19%[46.1 µM]	25µM*	32µM*	?
